Test [1] concerns the target Cellular tumor antigen p53 (Homo sapiens) (UniProt P04637). Put plainly: Primary qHTS for small molecule compounds that upregulate eGFP-tagged delta133p53alpha (in N-terminal) cells. (AID 2060322). Further: nearly all actives have a fitted effect of over 75% in size. Further: potency means the concentration at half of the fitted maximal effect.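 On activation: cells pre-induced with doxycycline then dosed without doxycycline; 0% = DMSO vehicle and 100% = reference activator.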 Particulars: NCI-H358 eGFP-delta133p53alpha fluorescence, 24 h; activation: stronger effect = higher value. In outline:
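NCI-H358 cells pre-induced 24 h with 10 ng/ml doxycycline for eGFP-delta133p53alpha, plated dox-free and exposed 24 h at 37C to titrated compounds. Fixed, Hoechst-stained; gated GFP peak intensity by laser scanning cytometry, normalized to DMSO (0%) and 57.5 uM 5-azacytidine (100%).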
(In qHTS, concentration-response curves come from the screen itself.)

Test [2] addresses Aldehyde dehydrogenase, mitochondrial (Homo sapiens) (UniProt P05091). In words: qHTS for Inhibitors of the Aldehyde Dehydrogenase Family (ALDH2) Primary screen (AID 2061308).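 Further: plate controls were vehicle for no effect and reference inhibitor for full effect; nearly all actives have a fitted effect of over 55% in size.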 Conditions: ALDH2 enzyme inhibition qHTS, 1536-well; series mostly up to 56 µM.
For test [3], the target named is Retinaldehyde dehydrogenase 3 (Homo sapiens) (UniProt P47895). Put plainly: qHTS for Inhibitors of the Aldehyde Dehydrogenase Family (ALDH1A3) Primary screen (AID 2061315).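 Further: plate controls were DMSO vehicle for no effect and reference inhibitor for full effect.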 Particulars: ALDH inhibition qHTS; series mostly up to 56 µM.

We go through 27 compounds from PubChem BioAssay (NCATS).

Results filed as inconclusive are left out. Values without a mark were called inactive. The source made the active and inactive calls. The call rests on the fitted dose curve; in most records, active means well fitted curve in the direction sought with a large enough effect; inconclusive means small, poorly fitted or top-dose-only effect, or another doubt; inactive means no such curve, though single readings can be large; an effect the other way counts as inactive or inconclusive.

Sequence of Cellular tumor antigen p53 (Homo sapiens) (P04637 whole entry, looked up): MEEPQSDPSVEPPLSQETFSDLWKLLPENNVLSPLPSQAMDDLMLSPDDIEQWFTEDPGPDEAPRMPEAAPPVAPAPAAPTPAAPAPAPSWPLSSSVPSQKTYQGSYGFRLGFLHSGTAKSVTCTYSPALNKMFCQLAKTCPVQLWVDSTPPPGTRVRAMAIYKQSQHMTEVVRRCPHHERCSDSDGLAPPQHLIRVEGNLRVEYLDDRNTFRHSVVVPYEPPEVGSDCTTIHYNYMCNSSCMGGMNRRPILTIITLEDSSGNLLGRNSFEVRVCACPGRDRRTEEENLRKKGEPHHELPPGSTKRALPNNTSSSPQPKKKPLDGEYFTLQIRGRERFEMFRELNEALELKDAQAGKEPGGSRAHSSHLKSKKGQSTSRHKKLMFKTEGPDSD

`C=C1C2(CCC(=O)OC2(C)C)CC(OC(=O)/C(C)=C/C)C2(C)C13OC14C(=O)OC(C)(C(=O)C12C(=O)OC4C)C3OC(C)=O` (stereo unspecified): the activation in test [1] is -0.763%. The Potency entry in test [2] and in test [3] was “inactive” throughout.

In the case of `Cc1cccc(N(C)C(=S)Oc2ccc3c(c2)CCC3)c1`, the activation in test [1] is -3%. The Potency result in test [2] and in test [3] was “inactive” each time.

`C#CCOc1ccc2c(c1)c(-c1ccc(C(C)C)cc1)nc(=O)n2C(C)C`: the activation in test [1] was -0.893%. In addition, the Potency result in test [2] and in test [3] was “inactive” each time.

As to `COc1ccccc1-c1cc(Nc2cccc(CS(N)(=O)=O)c2)ncn1`, the Potency in test [1] was 8.49 µM (active). In addition, the Potency result in test [2] and in test [3] was “inactive” in each case.

With `CC(=O)OC1CC(O)(C(C)C)C2C(OC(=O)c3ccc(O)cc3)C=C(C)C(=O)CC12C` (stereo unspecified), the activation in test [1] is 29.8%. Moreover, the Potency result in test [2] and in test [3] was “inactive” throughout.

Turning to `CC1=C(CO)CC(C(C)C2CCC3C4CC=C5CC(OC6OC(COC7OC(CO)C(O)C(O)C7O)C(O)C(O)C6O)CC(O)C5(C)C4CCC23C)OC1=O` (stereo unspecified), the activation in test [1] was 3.05%. Moreover, the Potency entry in test [2] and in test [3] was “inactive” in each case.

With `C[C@]12CC[C@@H]3c4ccc(O)cc4CC[C@H]3[C@@H]1C[C@@H](O[C@@H]1O[C@H](C(=O)O)[C@@H](O)[C@H](O)[C@H]1O)[C@@H]2O`, in test [1], the activation is -6.33%. The Potency result in test [2] and in test [3] was “inactive” in each case.

On to `O=c1[nH]ccc2cc(OC3CCNCC3)ccc12`, for which the activation in test [1] was -7.14%. In addition, the Potency entry in test [2] and in test [3] was “inactive” throughout.

As for `O=C(CCc1ccccc1)N1CCC(O)(Cn2cnc3cc(Cl)ccc3c2=O)CC1`, the activation in test [1] is -13.7%. In addition, the Potency entry in test [2] and in test [3] was “inactive” in each case.

As to `O=C(c1ccccn1)N(Cc1cccs1)C1(C(=O)NC2CCCCC2)CCCCC1`, in test [1], the activation was -1.67%. For the same compound, the Potency result in test [2] and in test [3] was “inactive” in each case.

For the compound `COc1ccc(C(O)C(C)OC2OC(CO)C(O)C(O)C2O)cc1` (stereo unspecified), in test [1], the activation was -7.63%. The Potency entry in test [2] and in test [3] was “inactive” in each case.

As to `CC1CCC2C(C)(C)C(O)CCC2(C)C12Cc1c(O)cc3c(c1O2)CN(C(CCC(N)=O)C(=O)O)C3=O` (stereo unspecified), in test [1], the activation is -13.7%. Moreover, the Potency result in test [2] and in test [3] was “inactive” in each case.

Consider `CC(=O)Nc1ccc(S(=O)(=O)Nc2cc(C)on2)cc1`, for which the activation in test [1] is 11.9%. The Potency entry in test [2] and in test [3] was “inactive” each time.

For the compound `COC(=O)/C=C/C=C/C(=O)OC1C=C2COC(=O)C2(O)C2(C)CCCC(C)(C)C12` (stereo unspecified), the activation in test [1] is -4.58%. Moreover, the Potency entry in test [2] and in test [3] was “inactive” in each case.

As for `CC(=O)O[C@@]1(C)C[C@@H](O)[C@]2(O)C=CO[C@@H](O[C@@H]3O[C@H](CO)[C@@H](O)[C@H](O)[C@H]3O)[C@@H]21`, the activation in test [1] is -14.5%. In addition, the Potency entry in test [2] and in test [3] was “inactive” each time.

Take `CC1(C)CCCC2(C)C(CO)C(CO)=CCC12` (stereo unspecified): in test [1], the activation is -3.82%. The Potency entry in test [2] and in test [3] was “inactive” each time.

Consider `CC(C)=CCC[C@@](C)(O)[C@H]1CC[C@]2(C)[C@@H]1[C@H](O)CC1[C@@]3(C)CC[C@H](O[C@@H]4O[C@H](CO)[C@@H](O)[C@H](O)[C@H]4O[C@@H]4O[C@H](CO)[C@@H](O)[C@H](O)[C@H]4O)C(C)(C)[C@@H]3CC[C@]12C` (stereo partly specified), for which the activation in test [1] is -17.6%. Moreover, the Potency entry in test [2] and in test [3] was “inactive” each time.

As for `O=C(/C=C\c1ccc(O)cc1)N[C@@H](Cc1ccc(O)cc1)C(=O)O`, the activation in test [1] is 17.9%. The Potency entry in test [2] and in test [3] was “inactive” in each case.

With `C=C1C(=O)O[C@@H]2C/C(C)=C\C(=O)/C=C(\C)[C@@H](OC(=O)/C(C)=C\C)[C@H](O)[C@@H]12`, the Potency in test [1] was 5.88 µM (active). For the same compound, the Potency result in test [2] and in test [3] was “inactive” throughout.

Turning to `C[C@H](N)C(=O)N[C@@H](Cc1ccc(O)cc1)C(=O)N1CCC[C@H]1C(=O)NCC(=O)N[C@@H](CCCCN)C(=O)N[C@@H](Cc1ccccc1)C(N)=O`, the activation in test [1] is -5.67%. For the same compound, the activity change, negative = inhibition in test [2] is 4.44% [at 11.2 µM]; in test [3] it was -9.63% [at 11.2 µM].

For the compound `COc1cc(O)cc(C)c1C(=O)OC1C(CO)OC(n2ccc(=O)[nH]c2=O)C1OC(C)=O` (stereo unspecified), the activation in test [1] was -6.11%. For the same compound, the Potency entry in test [2] and in test [3] was “inactive” in each case.

Consider `C=C(C)C(O)COc1ccc(CC(=O)O)cc1` (stereo unspecified), for which the activation in test [1] was 8.93%. The Potency entry in test [2] and in test [3] was “inactive” in each case.

As to `CCC(C)/C=C(C)/C=C/C1=CC2=C(Cl)C(=O)C(C)(O)C(=O)C2(O)C(OC)O1` (stereo unspecified), in test [1], the activation was 28.2%. The Potency result in test [2] and in test [3] was “inactive” in each case.

For the compound `C=C1CCC2C(C)(C(=O)O)CCCC2(C)C1CCC(C)CC(=O)O` (stereo unspecified), in test [1], the activation was -3.57%. Further, the Potency result in test [2] and in test [3] was “inactive” throughout.

On to `N#Cc1cc(-c2n[nH]c(-c3ccncc3)n2)ccn1`, for which the activation in test [1] is 4.46%. Moreover, the Potency entry in test [2] and in test [3] was “inactive” in each case.

Take `C=C(COC(=O)C(O)C(O)CN)C12OC1C1(C)C(=CC2=O)C(O)C(O)CC1C` (stereo unspecified): the activation in test [1] was -7.63%. Moreover, the Potency result in test [2] and in test [3] was “inactive” in each case.

For the compound `CC(=O)OC(C)C(C)(O)C(=O)O[C@@H]1CC[C@]2(C)CC(=O)C(=C(C)C)C[C@H]2[C@]1(C)OC(C)=O` (stereo partly specified), the activation in test [1] is 2.29%. Besides, the Potency entry in test [2] and in test [3] was “inactive” throughout.
